Test results: PubChem BioAssay AID1159580 (chemical genetic matrix, 2015)
Out of some 5,500 compounds screened, about 2,000 (36%) were called active. Inconclusive results (about 18%) are left out. No stated cut-off is given here; in the data, active means normalized growth mostly below about 0.91 (no sharp cut-off); inconclusive means no clear call, values can overlap the other calls; inactive means mostly above about 0.92. This is one part of the list.

Experiment: chemical genetic growth profiling, strain panel (AID 1159580);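 further: tested at 20 µM; growth read once vehicle control cultures reached saturation at 30 °C; 1 = growth at the plate median or of vehicle wells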
Details: S. cerevisiae deletion strains, growth OD

Measured: normalized growth

CC(=O)N[C@@H](CC(=O)O)C(=O)O
inactive: locus YAL013W, strain DEP1, stronger effect = lower value 1.01 | locus YAL021C, strain ccr4, stronger effect = lower value 0.998 | locus YAL026C, strain drs2, stronger effect = lower value 1.01 | locus YAL030W, strain snc1, stronger effect = lower value 0.997 | locus YBL061C, strain skt5, stronger effect = lower value 1.01 | locus YBR009C, strain hhf1, stronger effect = lower value 1.01 | locus YBR021W, strain FUR4, stronger effect = lower value 1.02 | locus YBR023C, strain chs3, stronger effect = lower value 1 | locus YBR171W, strain sec66, stronger effect = lower value 1 | locus YBR229C, strain ROT2, stronger effect = lower value 1.01 | locus YBR231C, strain swc5, stronger effect = lower value 0.982 | locus YBR279W, strain paf1, stronger effect = lower value 1 | locus YCL011C, strain gbp2, stronger effect = lower value 1.01 | locus YCL016C, strain dcc1, stronger effect = lower value 1 | locus YCL029C, strain bik1, stronger effect = lower value 1.03 | locus YCL069W, strain vba3, stronger effect = lower value 1.01 | locus YCR088W, strain abp1, stronger effect = lower value 1 | locus YDL005C, strain med2, stronger effect = lower value 0.997 | locus YDL035C, strain GPR1, stronger effect = lower value 1 | locus YDL040C, strain nat1, stronger effect = lower value 1.01 | locus YDL074C, strain BRE1, stronger effect = lower value 1.01 | locus YDL101C, strain DUN1, stronger effect = lower value 1.01 | locus YDL134C, strain PPH21, stronger effect = lower value 1.01 | locus YDL185W, strain tfp1, stronger effect = lower value 1.02 | locus YDL192W, strain arf1, stronger effect = lower value 1.02 | locus YDR001C, strain nth1, stronger effect = lower value 1.01 | locus YDR069C, strain doa4, stronger effect = lower value 1.03 | locus YDR101C, strain arx1, stronger effect = lower value 1.02 | locus YDR137W, strain rgp1, stronger effect = lower value 0.997 | locus YDR150W, strain NUM1, stronger effect = lower value 1.01 | locus YDR159W, strain sac3, stronger effect = lower value 0.969 | locus YDR162C, strain NBP2, stronger effect = lower value 1.01 | locus YDR195W, strain ref2 0.972 | locus YDR297W, strain sur2, stronger effect = lower value 1.02 | locus YDR318W, strain mcm21, stronger effect = lower value 1.01 | locus YDR334W, strain swr1, stronger effect = lower value 1.01 | locus YDR335W, strain msn5, stronger effect = lower value 1.01 | locus YDR388W, stronger effect = lower value 1.01 | locus YDR392W, strain spt3, stronger effect = lower value 0.932 | locus YDR502C, strain sam2, stronger effect = lower value 1.02 | locus YEL003W, strain gim4, stronger effect = lower value 1.01 | locus YEL037C, strain rad23, stronger effect = lower value 1.01 | locus YEL061C, strain CIN8 (second series), stronger effect = lower value 1.01 | locus YEL061C, strain CIN8, stronger effect = lower value 1.01 | locus YER015W, strain faa2, stronger effect = lower value 1.01 | locus YER016W, strain bim1, stronger effect = lower value 1 | locus YER110C, stronger effect = lower value 1.02 | locus YER111C, strain swi4, stronger effect = lower value 1.01 | locus YER155C, strain BEM2 (second series), stronger effect = lower value 0.999 | locus YER155C, strain BEM2, stronger effect = lower value 1.01 | locus YER167W, strain BCK2, stronger effect = lower value 1.01 | locus YFR010W, strain ubp6, stronger effect = lower value 1 | locus YGL078C, strain dbp3, stronger effect = lower value 1.01 | locus YGL086W, strain mad1, stronger effect = lower value 1.01 | locus YGL167C, strain pmr1, stronger effect = lower value 1 | locus YGL173C, strain kem1, stronger effect = lower value 1.02 | locus YGL227W, strain vid30, stronger effect = lower value 1.01 | locus YGL240W, strain doc1, stronger effect = lower value 0.984 | locus YGL248W, strain PDE1, stronger effect = lower value 1 | locus YGL253W, strain hxk2, stronger effect = lower value 1.01 | locus YGR078C, strain PAC10, stronger effect = lower value 1.01 | locus YGR135W, strain pre9, stronger effect = lower value 1.01 | locus YGR229C, strain SMI1, stronger effect = lower value 1.01 | locus YGR252W, strain gcn5, stronger effect = lower value 0.959 | locus YHR013C, strain ard1, stronger effect = lower value 1.01 | locus YHR027C, strain rpn1, stronger effect = lower value 0.993 | locus YHR030C, strain SLT2, stronger effect = lower value 1.01 | locus YHR079C, strain IRE1 (second series), stronger effect = lower value 1.01 | locus YHR094C, strain hxt1, stronger effect = lower value 1.01 | locus YHR129C, strain ARP1, stronger effect = lower value 0.997 | locus YHR142W, strain chs7, stronger effect = lower value 1.01 | locus YHR200W, strain rpn10, stronger effect = lower value 1.02 | locus YIL066C, strain RNR3, stronger effect = lower value 1.02 | locus YIL073C, strain SPO22, stronger effect = lower value 1.02 | locus YIL125W, strain kgd1, stronger effect = lower value 1.01 | locus YIR030C, strain dcg1, stronger effect = lower value 1.03 | locus YJL092W, strain hpr5, stronger effect = lower value 1.01 | locus YJL095W, strain BCK1 (second series), stronger effect = lower value 0.999 | locus YJL095W, strain BCK1, stronger effect = lower value 1.02 | locus YJL115W, strain asf1, stronger effect = lower value 1 | locus YJL129C, strain trk1, stronger effect = lower value 1 | locus YJL134W, strain LCB3, stronger effect = lower value 1.01 | locus YJL154C, strain vps35, stronger effect = lower value 1.01 | locus YJL164C, strain tpk1, stronger effect = lower value 1 | locus YJL166W, strain qcr8, stronger effect = lower value 1.01 | locus YJL168C, strain set2, stronger effect = lower value 1.01 | locus YJL187C, strain SWE1 (second series), stronger effect = lower value 1.01 | locus YJL187C, strain SWE1, stronger effect = lower value 1.03
